A short description of assay [1]: Drug repurposing screens with cells derived from glioblastoma tumor samples (AID 1345199). Further: nearly all actives have a fitted effect of over 40% in size. Further: potency means the concentration at half of the fitted maximal effect. On activity, negative = cell killing: on the % scale 0 is the no-effect control and ±100 the full control effect. The note with it: GBM patient neurospheres viability, ATP luminescence, 48 h. In a few lines: (§1)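 Primary testing used CD133+ neurospheres from four GBM patients, seven concentrations, 48 h exposure and ATP-based viability; confirmation added three slower-growing patient lines.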

Assay [2] has as its system astro (control astrocytes). Described as above. The note with it: viability, ATP luminescence, 48 h; series mostly up to 45.9 µM. In outline:
as §1

In assay [3] the target is Nuclear receptor subfamily 1 group I member 2 (Rattus norvegicus) (UniProt Q9R1A7). The experiment in a line: qHTS assay for small molecule activators of the rat pregnane X receptor (rPXR) signaling pathway (AID 651751; call rule not given here; further: 0% is about no effect). The note with it: rPXR reporter cells, luciferase (One-Glo), 24 h.
A short description of assay [4]: qHTS assay for small molecule activators of the human pregnane X receptor (PXR) signaling pathway (AID 720659; call rule not given here; further: 0% is about no effect). The note with it: DPX-2 HepG2 CYP3A4-luciferase, 24 h; series mostly up to 92.3 µM.
[5] abbreviates: at 20 µM (top of the series), tumour line C.
Where [6] appears, read: at 21.2 µM (top of the series), tumour line B.
Where [7] appears, read: at 21.2 µM (top of the series), tumour line D.
Setting [8] is: at 21.3 µM (top of the series), tumour line A.
Where [9] appears, read: at 45.9 µM (top of the series), tumour line B.
[10] abbreviates: at 45.9 µM (top of the series), tumour line D.
The mark [11] stands for this setting: at 46 µM (top of the series), tumour line A.
Where [12] appears, read: at 46.1 µM (top of the series), tumour line C.

Values joined by “and” are separate entries in the source; they are usually repeats but may differ in a detail not shown here. Identical values can stand only once. Values without a mark were called inactive. Inconclusive results are not listed. Active and inactive are the calls of the source. Unless noted, the call rests on the fitted dose curve; in most records, active means well fitted inhibition curve with a large enough effect; inconclusive means small, poorly fitted or top-dose-only effect; inactive means flat fitted curve, though single readings scatter.

Nuclear receptor subfamily 1 group I member 2 (Rattus norvegicus), sequence (Q9R1A7 whole entry, looked up): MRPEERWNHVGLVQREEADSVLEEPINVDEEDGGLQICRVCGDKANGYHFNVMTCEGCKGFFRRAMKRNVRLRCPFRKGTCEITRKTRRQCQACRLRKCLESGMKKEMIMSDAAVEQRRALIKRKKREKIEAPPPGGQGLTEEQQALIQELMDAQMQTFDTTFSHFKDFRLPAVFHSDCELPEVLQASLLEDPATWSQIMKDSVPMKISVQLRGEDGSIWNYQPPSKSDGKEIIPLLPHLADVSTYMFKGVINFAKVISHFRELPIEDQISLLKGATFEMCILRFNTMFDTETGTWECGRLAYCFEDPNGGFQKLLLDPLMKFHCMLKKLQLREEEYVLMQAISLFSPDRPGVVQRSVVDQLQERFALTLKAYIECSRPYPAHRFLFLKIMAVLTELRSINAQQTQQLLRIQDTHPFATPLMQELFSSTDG

For the compound `NC[C@H]1O[C@H](O[C@H]2[C@H](O)[C@@H](O[C@H]3O[C@H](CO)[C@@H](O)[C@H](N)[C@H]3O)[C@H](N)C[C@@H]2N)[C@H](N)C[C@@H]1O`, the activity, negative = cell killing in assay [1] (setting [5]) is 1.26%; in assay [1] (setting [6]), -9.72%; in assay [1] (setting [7]), -3.61%; in assay [1] (setting [8]), -18.4%. Moreover, the Potency result in assay [2] is “inactive”.

In the case of `O=C(O)[C@H]1CN(C/C=C/P(=O)(O)O)CCN1`, the activity, negative = cell killing in assay [1] (setting [9]) is -1.77%; in assay [1] (setting [10]), 1.08%; in assay [1] (setting [11]) it was -25.5%; in assay [1] (setting [12]) it was -5.57%. For the same compound, the Potency entry in assay [2] was “inactive”.

For `C=CC[C@@H]1/C=C(\C)C[C@H](C)C[C@H](OC)[C@H]2O[C@@](O)(C(=O)C(=O)N3CCCC[C@H]3C(=O)O[C@H](/C(C)=C/[C@@H]3CC[C@@H](O)[C@H](OC)C3)[C@H](C)[C@@H](O)CC1=O)[C@H](C)C[C@@H]2OC`, the activity, negative = cell killing in assay [1] (setting [9]) was -12.2%; in assay [1] (setting [10]), -18.8%; in assay [1] (setting [12]) it was -16.1%. Moreover, the Potency in assay [1] (tumour line A) is 7.94 µM (active). Besides, in assay [2], the Potency result was “inactive”.

On to `CC(C)(C)CC(C)(C)c1cc(Cc2cc(C(C)(C)CC(C)(C)C)cc(-n3nc4ccccc4n3)c2O)c(O)c(-n2nc3ccccc3n2)c1`, for which the activity, negative = cell killing is -3.94% in assay [1] (setting [9]), -1.11% in assay [1] (setting [10]), -36.5% in assay [1] (setting [11]) and -23.5% in assay [1] (setting [12]). Further, the Potency entry in assay [2] was “inactive”.

As to `CC1(O)CCC(C(C)(C)O)CC1` (stereo unspecified), the activity, negative = cell killing is -1.19% in assay [1] (setting [9]), -26.4% in assay [1] (setting [10]), -16.9% in assay [1] (setting [11]) and 9.01% in assay [1] (setting [12]). Further, the Potency entry in assay [2] is “inactive”.

Regarding `O=C(O)CCC/C=C\C[C@@H]1[C@@H](/C=C/[C@@H](O)COc2cccc(Cl)c2)[C@H](O)C[C@@H]1O`, the activity, negative = cell killing was -7.43% in assay [1] (setting [9]), 0.189% in assay [1] (setting [10]), -25.8% in assay [1] (setting [11]) and -22.5% in assay [1] (setting [12]). The Potency result in assay [2] was “inactive”.

As to `CC[C@H]1OC(=O)C[C@@H](O)[C@H](C)[C@@H](O[C@@H]2O[C@H](C)[C@@H](O[C@H]3C[C@@](C)(O)[C@@H](O)[C@H](C)O3)[C@H](N(C)C)[C@H]2O)[C@@H](CC=O)C[C@@H](C)C(=O)/C=C/C(C)=C/[C@@H]1CO[C@@H]1O[C@H](C)[C@@H](O)[C@@H](OC)[C@H]1OC`, the activity, negative = cell killing is -18.4% and -8.3% in assay [1] (setting [9]); -0.155% and -17.6% in assay [1] (setting [10]); -15.7% in assay [1] (setting [11]); -3.5% and -16.4% in assay [1] (setting [12]). The Potency result in assay [2] was “inactive”.

On to `S=C=Nc1ccc(N=C=S)cc1`, for which the activity, negative = cell killing in assay [1] (setting [9]) was -4.92%; in assay [1] (setting [10]) it was -5.1%; in assay [1] (setting [11]), -24.5%; in assay [1] (setting [12]), -6.65%. Besides, the Potency entry in assay [2] was “inactive”.

Take `CC1(C)[C@H]2CC[C@]1(C)[C@H](O)C2`: the activity, negative = cell killing in assay [1] (setting [9]) is -3.63%; in assay [1] (setting [10]), -3.69%; in assay [1] (setting [11]) it was -22.7%; in assay [1] (setting [12]) it was -20.6%. Further, the Potency result in assay [2] is “inactive”.

As for `O=C1CCC(=O)N1CO`, the activity, negative = cell killing in assay [1] (setting [9]) was -0.626%; in assay [1] (setting [10]), -0.644%; in assay [1] (setting [11]), -17%; in assay [1] (setting [12]) it was -0.827%. In assay [2], the Potency entry is “inactive”.

As to `C[C@@](Cc1ccc(O)c(O)c1)(NN)C(=O)O`, the activity, negative = cell killing in assay [1] (setting [9]) was -16.8%; in assay [1] (setting [10]), -8.91%; in assay [1] (setting [11]), -39.3%; in assay [1] (setting [12]), -14.3%. In assay [2], the Potency entry is “inactive”.

Regarding `CSCCC(N)C(=O)O` (stereo unspecified), the activity, negative = cell killing in assay [1] (setting [9]) was -9.94%; in assay [1] (setting [10]), -6.77%; in assay [1] (setting [11]), -11.9%; in assay [1] (setting [12]) it was -3.8%. Besides, the Potency result in assay [2] was “inactive”.

Consider `Cc1ncc[nH]1`, for which the activity, negative = cell killing was -1% in assay [1] (setting [9]), -14.2% in assay [1] (setting [10]), -4.28% in assay [1] (setting [11]) and -3.58% in assay [1] (setting [12]). In assay [2], the Potency result was “inactive”. In assay [3], the max response was 1.58%. Further, in assay [4], the compound was called inactive.

As to `CCCOc1cc(N)ccc1C(=O)OCCN(CC)CC`, the activity, negative = cell killing in assay [1] (setting [5]) was 3.99%; in assay [1] (setting [6]), -3.15%; in assay [1] (setting [7]), -24.1%; in assay [1] (setting [8]), 3.16%. Also, the Potency result in assay [2] was “inactive”.

Take `CC(C)CCC[C@@H](C)[C@H]1CC[C@H]2[C@@H]3CC=C4C[C@@H](O)CC[C@]4(C)[C@H]3CC[C@]12C`: the activity, negative = cell killing in assay [1] (setting [9]) was -9.94%; in assay [1] (setting [10]) it was -4.88%; in assay [1] (setting [11]) it was -8.25%; in assay [1] (setting [12]), 1.16%. Further, in assay [2], the Potency result is “inactive”. The max response in assay [3] was -2.23%. The compound was classed as inactive in assay [4].

With `C=CCOc1ccc(CC(=O)O)cc1Cl`, the activity, negative = cell killing is 0.88% in assay [1] (setting [9]), 1.11% in assay [1] (setting [10]), -23% in assay [1] (setting [11]) and 0.211% in assay [1] (setting [12]). For the same compound, the Potency result in assay [2] is “inactive”.

With `CC(CC=O)CCCC(C)(C)O` (stereo unspecified), the activity, negative = cell killing is -11.5% in assay [1] (setting [9]), -18.7% in assay [1] (setting [10]), -27.2% in assay [1] (setting [11]) and -24.1% in assay [1] (setting [12]). In assay [2], the Potency result was “inactive”.

As for `CC(C)[C@@H]1CC[C@@H](C)C[C@H]1O`, the activity, negative = cell killing in assay [1] (setting [9]) is -7.27%; in assay [1] (setting [10]), 3.66%; in assay [1] (setting [11]), -18.1%; in assay [1] (setting [12]), -14.4%. In addition, the Potency result in assay [2] is “inactive”. Besides, the max response in assay [3] is -1.32%. Besides, the call in assay [4] was inactive.

For `F[Si-2](F)(F)(F)(F)F`, the activity, negative = cell killing in assay [1] (setting [9]) was 5.47%; in assay [1] (setting [10]) it was -3.02%; in assay [1] (setting [11]), -17.6%; in assay [1] (setting [12]), 30.2%. For the same compound, in assay [2], the Potency result is “inactive”.

(Values after PubChem BioAssay (NCATS).)
